This note sets out measurements from PubChem BioAssay (EPA / NIEHS).

Inconclusive results are not listed. The source made the active and inactive calls. Rule for the calls: active = hit-call score of the fitted dose curve at least 0.9, where 1 is the maximum; inconclusive = response in the unintended direction; inactive = score below 0.9.

Read-out in this test: HMG-CoA synthase (HMGCS2), HMGCS2 (gene 3158)
Briefly: CLD_HMGCS2_24hr: CellzDirect (CLD) Gene Expression Assay for HMG-CoA synthase (HMGCS2) at 24 hours (AID 2283691). On the procedure: CLD_24hr is a cell-based, multiplexed-readout assay that uses hepatocyte, a human liver primary cell, with measurements taken at 24 hours after chemical dosing in a 96-well plate.CLD_HMGCS2_24hr is one of 16 assay component(s) measured or calculated from the CLD_24hr assay. It is designed to make measurements of mRNA induction, a form of inducible reporter, as detected with chemiluminescence signals by Quantitative Nuclease Protection Assay (qNPA) technology.Data from the assay component CLD_HMGCS2_24hr was analyzed at the endpoint, CLD_HMGCS2_24hr, in the positive analysis fitting direction relative to DMSO as the negative control and baseline of activity. Using a type of inducible reporter, gain-of-signal activity can be used to understand changes in the reporter gene as they relate to the gene HMGCS2. Furthermore, this assay endpoint can be referred to as a primary readout. To generalize the intended target to other relatable targets, this assay endpoint is annotated to the lyase intended target family, where subfamily is HMG-CoA synthase.
Human hepatocyte cultures were treated daily for two consecutive days with fresh dosing solutions containing appropriate concentrations of the 320 ToxCast chemicals (chemical identities were blinded to CellzDirect and other ToxCast collaborators), vehicle control (0.2% DMSO), and positive control inducers as summarized in Table 1. Due to the large number of treatment groups and chemicals examined, the ToxCast chemicals were divided into two groups (spanning two independent cultures of hepatocytes from separate donor preparations (Hu778: ToxCast plates 1 and 2; Hu776: ToxCast plates 3 and 4). Each preparation of human hepatocyte cultures was treated with respective vehicle control, medium only control, set of six positive controls/reference chemicals for the five hepatic receptor pathways, and a subset of eight of the ToxCast chemicals (indoxacarb, pyrithiobac-sodium, norflurazon, cyhalofop-butyl, methomyl, thiram, acetochlor, and propiconazole). These replicate data, coupled with internal replicates designed within the blinded ToxCast chemical library, provided additional data to evaluate interindividual differences between hepatocyte preparations and their potential impact on chemical profiles.Cell morphology and integrity were evaluated using phase-contrast microscopy as an indicator of hepatocyte cell health (Tyson & Green, 1987). Cultures for each treatment group (i.e., media, vehicle [0.2% DMSO], positive control inducers [multiple concentrations], and the ToxCast chemicals [multiple concentrations]) were observed and cell morphology was assessed relative to vehicle control cultures at each harvest time point (0, 6, 24, or 48 h). […] Images were evaluated at the conclusion of the study to assess changes in cell integrity and account for the effects of chemical exposure on uncharacteristic changes in concentration-dependent gene expression profiles. The results from these determinations of apparent cytotoxicity were annotated (yes/no) alongside the corresponding qNPA data for reference.At the conclusion of each treatment period, hepatocyte cultures (96-well) were washed with 1 volume of HBSS, lysed by addition of 25 ul ArrayPlate lysis buffer (HTG, Tucson, AZ), and 70 ul/well of Denaturation Oil, denatured by incubation at 95C for 10 min, and frozen at approximately -70C until analysis by nuclease protection assay (qNPA) (Roberts et al., 2007). For qNPA analysis, cell lysates were thawed at 50C for approximately 30 min, qNPA probes were added, and samples were incubated at 95C for 10 min to begin the detection process by denaturing the target RNA, dissociating the duplexes and secondary structure hybridization. At the conclusion of the hybridization period, S1 nuclease reagent was added to each sample to digest all nonprotected nucleotides at 50C for 60-90 min. […]
For `CC(COc1ccc(Oc2ccccc2)cc1)Oc1ccccn1` (stereo not given), the outcome was inactive. Take `CCOP(=O)(OCC)Oc1cc(C)nc(C(C)C)n1`: the outcome was inactive.

Take `COc1cc(OC)nc(Sc2cccc(Cl)c2C(=O)O)n1`: the result was inactive. As for `CNC(=O)ON=C(SC)C(=O)N(C)C`, the result was inactive. The value for `CC[C@H](C)[C@H]1O[C@]2(C=C[C@@H]1C)C[C@@H]1C[C@@H](C/C=C(\C)[C@@H](O[C@H]3C[C@H](OC)[C@@H](O[C@H]4C[C@H](OC)[C@@H](NC)[C@H](C)O4)[C@H](C)O3)[C@@H](C)/C=C/C=C3\CO[C@@H]4[C@H](O)C(C)=C[C@@H](C(=O)O1)[C@]34O)O2` was “inactive”. Consider `CC(=NC#N)N(C)Cc1ccc(Cl)nc1`, for which the compound was called inactive. `CCCSP(=O)(OCC)SCCC`: the call was inactive. The value for `O=C(O)c1cc(Oc2ccc(C(F)(F)F)cc2Cl)ccc1[N+](=O)[O-]` was “inactive”; that for `CCCCOC(=O)[C@@H](C)Oc1ccc(Oc2ccc(C#N)cc2F)cc1` was “inactive”; that for `O=c1ccc(=O)[nH][nH]1` was “inactive”. The value for `CCOP(=S)(OCC)OC(Cl)C(Cl)(Cl)Cl` (stereo not given) was “inactive”. For the compound `CCCCOC(=O)c1ccccc1C(=O)O`, the compound was classed as inactive. The same measure for `CC1=NNC(=O)N(/N=C/c2cccnc2)C1`: “inactive”; for `COP(=O)(OC)C(O)C(Cl)(Cl)Cl` (stereo not given): “inactive”; for `CCOP(=S)(OCC)SCCSCC`: “inactive”. The value for `CN(C)[C@@H]1C(=O)C(C(N)=O)=C(O)[C@@]2(O)C(=O)C3=C(O)c4c(O)cccc4[C@@](C)(O)[C@H]3[C@H](O)[C@@H]12` was “inactive”. With `CC(Oc1cccc(Cl)c1)C(=O)O` (stereo not given), the outcome was inactive.

As for `C[N+]1(C)CCCCC1`, the compound was classed as inactive. The same measure for `CSC1=N[C@@](C)(c2ccccc2)C(=O)N1Nc1ccccc1`: “inactive”; for `CCc1cnc(C2=NC(C)(C(C)C)C(=O)N2)c(C(=O)O)c1` (stereo not given): “inactive”.
